Rows were chosen to be rich in hits. Some 1.1% of all compounds tested hit in one or more screens of this group.
FXIIa inh mix = blocks human factor XIIa in pooled compound mixtures; hit rate 0.2% among 62,000; P00748; purified FXIIa, fluorogenic substrate; inhibition, % at 5 µM;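 note: 0% = enzyme without compound and 100% = no enzyme blank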
BAP1 inh = inhibitors of human BAP1 deubiquitinase; Q92560; recombinant BAP1, Ub-AMC hydrolysis fluorescence kinetic; active compounds read low; calls only at 20 µM; hit rate 0.48% among 72,000;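 active = activity remaining at or below 50% of control, provided the compound also passes the data quality filters; inactive = the rest, including low values that fail the filters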;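 note: 100% = DMSO wells rate and 0% = substrate alone blank rate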
Target sequence (Q92560 whole entry, looked up): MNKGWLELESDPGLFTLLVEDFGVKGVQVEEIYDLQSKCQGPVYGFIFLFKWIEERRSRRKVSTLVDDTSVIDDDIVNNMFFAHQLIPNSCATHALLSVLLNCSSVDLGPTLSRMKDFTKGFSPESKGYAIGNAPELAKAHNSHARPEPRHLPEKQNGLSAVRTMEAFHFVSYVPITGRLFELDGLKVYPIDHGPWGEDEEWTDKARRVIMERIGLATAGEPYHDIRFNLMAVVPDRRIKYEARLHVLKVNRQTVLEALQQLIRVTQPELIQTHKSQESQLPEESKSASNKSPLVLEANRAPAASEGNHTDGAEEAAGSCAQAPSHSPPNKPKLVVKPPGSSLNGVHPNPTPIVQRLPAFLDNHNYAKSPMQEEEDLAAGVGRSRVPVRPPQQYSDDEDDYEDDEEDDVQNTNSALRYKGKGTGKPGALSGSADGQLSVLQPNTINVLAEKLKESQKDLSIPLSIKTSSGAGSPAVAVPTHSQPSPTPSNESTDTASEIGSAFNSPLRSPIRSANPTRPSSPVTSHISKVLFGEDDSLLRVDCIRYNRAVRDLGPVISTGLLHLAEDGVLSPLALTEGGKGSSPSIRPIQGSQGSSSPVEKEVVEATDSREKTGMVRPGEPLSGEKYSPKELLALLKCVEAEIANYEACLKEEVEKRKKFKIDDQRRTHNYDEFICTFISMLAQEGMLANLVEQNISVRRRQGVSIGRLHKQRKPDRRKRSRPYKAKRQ
C1s block = human complement C1s inhibition. mean inhibition % of two 10-compound mixtures (active compounds read high), % at 5 µM (by protocol). P09871. purified C1s, fluorogenic AMC substrate, pooled mixtures. hit rate 0.16% among 62,000. AID 538;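 active = inhibition above 20% in each of the two 10-compound mixture wells holding the compound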;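 note: 0% = enzyme wells lacking compound mixture and 100% = no-enzyme blank wells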
CatG inh = inhibitors of human cathepsin G; purified enzyme, AMC-tetrapeptide fluorescence, pooled mixtures; hit rate 0.2% among 62,000; inhibition, % at 5 µM (by protocol); P08311;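 active = inhibition above 20% in each of the two mixture wells holding the compound; inactive = inhibition of 20% or less in either well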;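 note: 0% = enzyme control without mixture and 100% = blank lacking enzyme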
FXIa inh mix = inhibitors of human coagulation factor XIa, pooled mixtures | purified FXIa, fluorogenic substrate | P03951 | inhibition, % at 5 µM | hit rate 0.19% among 62,000;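 note: each value is inhibition by a whole ten-compound pool holding the compound; 0% = enzyme with no mixture and 100% = wells lacking enzyme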
Ec RNAP inh = inhibitors of Escherichia coli RNA polymerase; P0A8V2; E. coli RNA polymerase, fluorescence transcription assay; inhibition, %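 (tested at 10 µM)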; hit rate 0.2% among 62,000; in the data active = inhibition above about 20%;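 note: 0% = enzyme without compound and 100% = no enzyme blank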
Active calls of the source: *; i = inactive; · = no result shown; + = active, no number. Cut-off read from the data, not from the text of the source, unless noted: active = inhibition above about 20% (passing the limit was not always enough); inactive = the rest.

SMILES	FXIIa inh mix	BAP1 inh	C1s block	CatG inh	FXIa inh mix	Ec RNAP inh
O=c1oc(-c2ccco2)nc2ccccc12	6	i	48*	74*	13	8
COC(=O)c1cc(Br)c(=O)n(-c2ccccn2)c1	-2	i	1	7	-4	·
COc1ccc(-c2cn3c(C)c(C(=O)N4CCc5ccccc5C4)sc3n2)cc1	2	+	0	6	1	8
COC(=O)c1ccc(C(=O)Nc2ccc(N)cc2N)cc1	5	i	14	8	23*	9
Cc1ccccc1NC(=O)C1CCCN(S(=O)(=O)c2cnc[nH]2)C1 (stereo not given)	-1	i	-10	-6	4	2
CCc1nc2ccccc2n(CC)c1=O	0	·	-23	0	-18	3
CC(C)(C)n1nc2c(c1NC(=O)c1cccc([N+](=O)[O-])c1)CSC2	·	i	·	·	·	·
CC(C)C(NC(=O)c1ccccc1NC(=O)c1ccco1)C(=O)O (stereo not given)	-2	i	-3	4	12	5
CN/C=C1\C(=O)C(C)(C)Oc2ccc3ccc(=O)oc3c21	2	i	23*	10	13	7
Cc1cc(NS(=O)(=O)c2ccc(NC(=O)COc3ccccc3C(C)C)cc2)no1	-2	i	25*	37	23	5
O=C(NCc1ccc(F)cc1)c1nn2c(C(F)(F)F)cc(-c3cccs3)nc2c1Br	·	i	·	·	·	·
O=C(NCCN1CCOCC1)c1noc2c1CCc1ccccc1-2	2	i	20	90*	15	6
O=C(O)CSC12CC3CC(C1)CC(C(=O)O)(C3)C2	-4	i	0	1	24*	-1
Cc1nn(C)c(C)c1NC(=O)c1ccnn1C	1	i	21*	15	7	8
Cc1ccc(Cn2ncc3c(N4CCN(Cc5ccc(Cl)cc5)CC4)ncnc32)cc1	·	·	·	·	·	10
CC(C)N(Cc1ccccc1)C(=O)COC(=O)c1ccc2c(c1)OCCO2	38	i	15	12	-7	9
O=C(O)c1ccc(NS(=O)(=O)c2cc(C(=O)Nc3ccccc3)ccc2Cl)cc1	·	i	·	·	·	·
CC1CCCCN1CCNC(=O)C1CCN(S(=O)(=O)N2CCCCC2)CC1 (stereo not given)	21*	i	-81	-2	-3	8
Cc1cccc(N2CCN(C(=O)CCn3c(=S)[nH]c4cc5c(cc4c3=O)OCO5)CC2C)c1 (stereo not given)	45*	i	2	2	5	2
COc1ccc(OC)c(NC(=O)c2c(NC(=O)CNCc3ccco3)sc3c2CCC3)c1	-16	i	-14	8	4	-5
Cc1ccc(N2C(=O)c3ccc(C(=O)Nc4ccc([N+](=O)[O-])cc4)cc3C2=O)cc1	·	i	·	·	·	·
CCOCCn1c(CN2CCN(CC)CC2)nc2c1c(=O)n(C)c(=O)n2C	5	i	2	2	3	22*
CC(Cl)=CCSc1nc2c(c(=O)[nH]c(=O)n2C)n1C(C)C	·	i	·	·	·	·
CCC(=O)Nc1ccc(NC(=O)CSc2nnnn2C(C)C)cc1	1	i	15	16	27*	12
O=C(Nc1ccc(Cl)c([N+](=O)[O-])c1)C1CC(=O)N(c2ccc(Cl)cc2)C1 (stereo not given)	·	i	·	·	·	·
SMILES	FXIIa inh mix	BAP1 inh	C1s block	CatG inh	FXIa inh mix	Ec RNAP inh
Cc1ccc(OCC(=O)Nc2ccc(N3CCOCC3)cc2)cc1	5	i	60*	45	51	7
COc1ccc(S(=O)(=O)N2CCC(NC(=O)Nc3ccc(C)cc3)CC2)cc1	22*	i	4	1	4	5
COc1ccc(CNC(=O)C(NS(=O)(=O)c2ccc3c(c2)CCCN3C(C)=O)C(C)C)cc1 (stereo not given)	2	i	-38	-4	-3	3
Cc1sc2nc(-c3ccco3)oc(=O)c2c1C	-21	·	32*	11	6	5
Cc1ccc(N2C(=O)C3C(C2=O)C2(C)c4ccccc4C3(C)c3ccccc32)cc1[N+](=O)[O-] (stereo not given)	·	i	·	·	·	·
Cc1ccc(N2C(N)=NC(N)=NC23CCCCC3)cc1	·	i	·	·	·	·
CCC(C)C(NCc1cccc(C)c1)C(=O)O (stereo not given)	1	i	7	3	16	6
Cn1nccc1C(=O)Nn1cnnc1	8	i	-170	-23	-78	4
COc1nc2c(s1)C(=O)NCCC2	20*	i	14	8	7	1
Cc1cc(C)n(Cc2ccccc2Cl)n1	1	i	7	-4	-2	8
CCc1nnc(NC(=O)c2cnccn2)s1	2	i	11	7	21*	7
CCn1c(=O)c(C(C)=O)nc2ccccc21	4	i	22*	15	9	·
Cc1cc(-c2ccccc2C(=O)NCc2ccccc2)on1	5	i	16	59	27*	14
O=c1c(-c2ccco2)[n+]([O-])c2ccccc2n1OCc1ccccn1	-16	i	29*	20	29*	13
COc1cccc(-c2nnn(CC(=O)NC3CCCC3)n2)c1OC	6	i	15	9	22*	9
O=c1[nH]ncc2c3ccccc3n(Cc3ccccc3)c12	27	i	-2	-6	5	-2
O=C(NCCc1ccccc1)c1noc2c1CCc1ccccc1-2	8	i	26*	101*	36*	11
Cc1n[nH]c(C)c1N1C(=O)c2cccc3c([N+](=O)[O-])ccc(c23)C1=O	·	i	·	·	·	·
CCOC(=O)c1c(C)oc2c1c(/C=N/c1ccccn1)c(O)c1ccccc12	69*	i	-2	0	9	8
Cc1cc(=O)[nH]c(SCC(=O)c2ccc(C(C)C)cc2)n1	12	i	57*	11	-5	8
O=C(O)C1=CC(=C(c2ccc(O)c(C(=O)O)c2)c2ccc(O)c(C(=O)O)c2)C=CC1=O	·	+	·	·	·	·
CCOC(=O)c1ccc(NC(=O)C(CC)(CC)C(=O)OCC)cc1	50*	i	10	12	1	11
CC(=O)Nc1ccc(N2C(=O)c3ccc([N+](=O)[O-])cc3C2=O)cc1	·	i	·	·	·	·
COc1ccccc1NC(=O)c1cc(S(=O)(=O)N2CCOCC2)ccc1Cl	32*	i	39	12	4	2
CC1=C(C(=O)OCc2ccco2)C(c2cc3c(cc2Br)OCO3)NC(=O)N1 (stereo not given)	·	i	·	·	·	·
SMILES	FXIIa inh mix	BAP1 inh	C1s block	CatG inh	FXIa inh mix	Ec RNAP inh
O=C(CSc1nnc(COc2ccccc2)o1)N1CCN(c2ccccc2)CC1	·	i	·	·	·	·
O=C(CNC(=O)c1cccs1)NCCN1CCN(c2ccccc2F)CC1	9	i	5	8	21*	9
O=C(Cc1ccc(-c2ccccc2)cc1)NCCN1CCOCC1	3	i	24*	10	9	3
CCCCCCCCCCCCCCCCOCC(COCC(F)(F)F)OP(=O)(O)OCO (stereo not given)	·	+	·	·	·	·
COc1ccc(OC)c(S(=O)(=O)Nc2ccc(O)c3ccccc23)c1	3	i	-2	10	-2	28*
CCOC(=O)c1ccc(NC(=O)COC)cc1	1	i	10	9	7	12
Cc1cc(C)nc(/N=C(\N)Nc2cc(C(F)(F)F)ccc2Cl)n1	·	i	·	·	·	·

Source: PubChem
